Test results as given in paper PMC7862700, “An all-to-all approach to the identification of sequence-specific readers for epigenetic DNA modifications on cytosine”.

Key:
Assay in all cases: DAPPL (digital affinity profiling via proximity ligation, sequencing); 10 mM Tris-HCl pH 7.5, 50 mM NaCl, 1 mM DTT, 4% glycerol, room temperature, 30 min; GST-TFs on glutathione beads, 16-mer random dsDNA library, 0.1% formaldehyde crosslink after washing; high values mean tight binding
Settings in all cases: protein: recombinant; tags: N-terminal GST; dsDNA, one strand shown
FLI1 = molecular target: T1, FLI1 (Homo sapiens, UniProt Q01543 1-452)
T1 sequence: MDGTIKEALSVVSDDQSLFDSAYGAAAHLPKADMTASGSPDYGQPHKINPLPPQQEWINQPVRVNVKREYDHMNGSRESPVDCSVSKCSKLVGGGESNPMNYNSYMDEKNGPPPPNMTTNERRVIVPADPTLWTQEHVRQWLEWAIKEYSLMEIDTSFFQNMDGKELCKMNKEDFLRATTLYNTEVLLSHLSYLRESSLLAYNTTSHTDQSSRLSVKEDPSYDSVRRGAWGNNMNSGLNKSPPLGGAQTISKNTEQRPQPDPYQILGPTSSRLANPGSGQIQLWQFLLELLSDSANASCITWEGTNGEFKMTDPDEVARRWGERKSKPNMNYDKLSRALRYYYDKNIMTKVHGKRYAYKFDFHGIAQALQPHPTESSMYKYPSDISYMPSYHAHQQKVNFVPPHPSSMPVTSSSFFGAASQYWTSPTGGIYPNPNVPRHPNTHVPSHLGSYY
In short: (§1)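 The binding signal reported is, for every hexamer, its read frequency for a factor over its read frequency for the tag-only sample. Reads came from pools of yeast-expressed, GST-fused human transcription factors on glutathione beads, barcoded with DNA and mixed with that sample, which were incubated with 200 nmole of a random double-stranded 16-mer DNA library in Tris/NaCl/DTT/glycerol buffer at room temperature for 30 min. After washing, the pools were crosslinked with 0.1% formaldehyde, proximity-ligated with BsaI/T4 ligase for 1 h at 37 °C, PCR-amplified and sequenced on an Illumina NextSeq500.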

ELK1 = molecular target: T2, ELK1 (Homo sapiens, UniProt P19419 1-428)
T2 sequence: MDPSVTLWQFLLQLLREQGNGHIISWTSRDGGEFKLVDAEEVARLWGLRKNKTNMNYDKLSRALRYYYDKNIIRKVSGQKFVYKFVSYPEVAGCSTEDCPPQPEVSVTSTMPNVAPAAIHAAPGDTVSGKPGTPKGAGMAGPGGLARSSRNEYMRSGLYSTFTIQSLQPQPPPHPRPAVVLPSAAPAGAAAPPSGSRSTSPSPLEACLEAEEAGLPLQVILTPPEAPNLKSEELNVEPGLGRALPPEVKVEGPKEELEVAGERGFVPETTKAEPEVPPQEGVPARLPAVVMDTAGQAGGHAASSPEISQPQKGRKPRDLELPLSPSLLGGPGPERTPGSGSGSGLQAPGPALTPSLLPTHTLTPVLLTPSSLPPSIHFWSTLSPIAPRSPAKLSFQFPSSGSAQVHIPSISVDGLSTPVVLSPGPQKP
In short: as §1

GABPA = molecular target: T3, GABPA (Homo sapiens, UniProt Q06546 1-454)
T3 sequence: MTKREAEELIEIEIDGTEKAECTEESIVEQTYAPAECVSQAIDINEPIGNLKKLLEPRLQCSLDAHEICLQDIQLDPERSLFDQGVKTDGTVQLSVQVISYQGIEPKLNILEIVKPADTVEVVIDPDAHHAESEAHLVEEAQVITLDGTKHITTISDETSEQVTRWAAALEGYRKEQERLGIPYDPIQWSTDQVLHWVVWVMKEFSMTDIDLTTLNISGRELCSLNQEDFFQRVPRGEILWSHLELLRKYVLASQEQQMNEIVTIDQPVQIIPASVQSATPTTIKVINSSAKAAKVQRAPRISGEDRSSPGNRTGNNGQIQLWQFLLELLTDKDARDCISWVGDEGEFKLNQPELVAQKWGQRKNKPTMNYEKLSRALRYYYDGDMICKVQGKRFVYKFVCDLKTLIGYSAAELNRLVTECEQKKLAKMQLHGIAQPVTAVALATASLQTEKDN
In short: as §1

ELF1 = ELF1 (Homo sapiens, UniProt P32519 1-619)
ELF1, sequence (P32519 whole entry): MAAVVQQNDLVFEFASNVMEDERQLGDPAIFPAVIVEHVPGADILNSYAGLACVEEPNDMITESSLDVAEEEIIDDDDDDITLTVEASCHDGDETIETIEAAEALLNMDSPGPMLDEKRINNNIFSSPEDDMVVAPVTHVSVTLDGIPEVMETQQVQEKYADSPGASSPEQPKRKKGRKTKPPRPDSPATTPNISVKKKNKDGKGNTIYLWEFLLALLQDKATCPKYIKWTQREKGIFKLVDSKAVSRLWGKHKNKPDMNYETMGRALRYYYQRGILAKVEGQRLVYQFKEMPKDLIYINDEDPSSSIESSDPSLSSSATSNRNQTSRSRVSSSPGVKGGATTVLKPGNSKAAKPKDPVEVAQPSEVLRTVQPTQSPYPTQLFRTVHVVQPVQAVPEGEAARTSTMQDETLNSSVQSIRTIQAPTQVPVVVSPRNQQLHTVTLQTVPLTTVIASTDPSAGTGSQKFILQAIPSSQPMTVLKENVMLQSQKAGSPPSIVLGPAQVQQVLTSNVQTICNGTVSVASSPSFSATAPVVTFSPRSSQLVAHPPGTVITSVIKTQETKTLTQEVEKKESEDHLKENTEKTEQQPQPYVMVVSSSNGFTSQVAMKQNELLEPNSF
In short: as §1

EHF = molecular target: T4, EHF (Homo sapiens, UniProt Q9NZC4 1-300)
T4 sequence: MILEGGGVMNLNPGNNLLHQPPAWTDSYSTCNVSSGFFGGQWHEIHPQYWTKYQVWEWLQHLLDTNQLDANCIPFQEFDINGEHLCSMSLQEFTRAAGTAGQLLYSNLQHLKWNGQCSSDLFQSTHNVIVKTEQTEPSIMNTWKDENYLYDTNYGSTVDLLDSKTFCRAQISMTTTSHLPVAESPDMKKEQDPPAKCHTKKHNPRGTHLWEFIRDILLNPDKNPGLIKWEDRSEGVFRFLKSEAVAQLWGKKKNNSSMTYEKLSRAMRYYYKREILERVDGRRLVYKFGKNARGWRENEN
In short: as §1

SPI1 = SPI1 (Homo sapiens, UniProt P17947 1-270)
In short: as §1

SPIB = SPIB (Homo sapiens, UniProt Q01892 1-262)
SPIB, sequence (Q01892 whole entry): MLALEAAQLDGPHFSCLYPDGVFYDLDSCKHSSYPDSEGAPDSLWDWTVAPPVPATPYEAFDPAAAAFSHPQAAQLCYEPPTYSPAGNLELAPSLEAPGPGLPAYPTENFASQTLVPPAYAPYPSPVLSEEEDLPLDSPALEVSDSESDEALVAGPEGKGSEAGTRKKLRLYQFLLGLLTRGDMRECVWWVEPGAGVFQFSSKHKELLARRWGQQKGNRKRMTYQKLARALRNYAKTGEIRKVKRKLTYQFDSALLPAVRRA
In short: as §1

ELK3 = molecular target: T5, ELK3 (Homo sapiens, UniProt P41970 1-407)
T5 sequence: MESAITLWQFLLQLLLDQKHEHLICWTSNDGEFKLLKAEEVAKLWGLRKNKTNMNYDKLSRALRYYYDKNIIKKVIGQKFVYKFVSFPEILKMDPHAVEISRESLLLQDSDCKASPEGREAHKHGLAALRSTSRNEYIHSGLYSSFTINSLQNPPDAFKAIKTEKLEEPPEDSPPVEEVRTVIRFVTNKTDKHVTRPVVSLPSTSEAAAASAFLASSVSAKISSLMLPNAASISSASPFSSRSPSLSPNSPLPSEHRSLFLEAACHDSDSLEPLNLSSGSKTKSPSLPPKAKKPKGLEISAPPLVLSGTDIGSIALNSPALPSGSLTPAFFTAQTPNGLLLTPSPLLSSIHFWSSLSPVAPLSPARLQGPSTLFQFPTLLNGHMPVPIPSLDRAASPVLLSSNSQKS
In short: as §1

FEV = molecular target: T6, FEV (Homo sapiens, UniProt Q99581 1-238)
T6 sequence: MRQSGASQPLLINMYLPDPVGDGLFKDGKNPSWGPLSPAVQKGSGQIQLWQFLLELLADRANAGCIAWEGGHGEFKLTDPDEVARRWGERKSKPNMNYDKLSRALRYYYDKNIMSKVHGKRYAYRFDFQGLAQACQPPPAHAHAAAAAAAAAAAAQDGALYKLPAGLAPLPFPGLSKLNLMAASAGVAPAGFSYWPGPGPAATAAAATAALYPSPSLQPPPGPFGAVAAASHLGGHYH
In short: as §1

ETV5 = ETV5 (Homo sapiens, UniProt P41161 1-510)
ETV5, sequence (P41161 whole entry): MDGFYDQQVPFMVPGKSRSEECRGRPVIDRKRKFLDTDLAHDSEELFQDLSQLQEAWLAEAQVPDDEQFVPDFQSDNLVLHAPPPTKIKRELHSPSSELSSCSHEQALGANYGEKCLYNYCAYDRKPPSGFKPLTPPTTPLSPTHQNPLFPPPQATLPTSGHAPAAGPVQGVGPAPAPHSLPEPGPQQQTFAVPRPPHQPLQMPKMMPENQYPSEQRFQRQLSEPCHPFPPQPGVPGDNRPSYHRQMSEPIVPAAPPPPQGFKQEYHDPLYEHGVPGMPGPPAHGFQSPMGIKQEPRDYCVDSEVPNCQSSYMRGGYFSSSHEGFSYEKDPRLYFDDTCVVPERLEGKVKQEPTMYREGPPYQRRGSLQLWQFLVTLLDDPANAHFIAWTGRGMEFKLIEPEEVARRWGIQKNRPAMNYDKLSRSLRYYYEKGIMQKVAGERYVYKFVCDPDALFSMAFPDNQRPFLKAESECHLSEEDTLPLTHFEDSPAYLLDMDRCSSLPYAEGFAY
In short: as §1

SPIC = molecular target: T7, SPIC (Homo sapiens, UniProt Q8N5J4 1-248)
T7 sequence: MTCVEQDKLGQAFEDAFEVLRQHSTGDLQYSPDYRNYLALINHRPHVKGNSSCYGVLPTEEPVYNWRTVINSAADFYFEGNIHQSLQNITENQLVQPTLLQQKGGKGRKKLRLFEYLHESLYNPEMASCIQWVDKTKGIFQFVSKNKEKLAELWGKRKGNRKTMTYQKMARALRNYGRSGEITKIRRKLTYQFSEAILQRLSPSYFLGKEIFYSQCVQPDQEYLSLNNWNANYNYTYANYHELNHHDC
In short: as §1

ELF4 = ELF4 (Homo sapiens, UniProt Q99607 1-663)
ELF4, sequence (Q99607 whole entry): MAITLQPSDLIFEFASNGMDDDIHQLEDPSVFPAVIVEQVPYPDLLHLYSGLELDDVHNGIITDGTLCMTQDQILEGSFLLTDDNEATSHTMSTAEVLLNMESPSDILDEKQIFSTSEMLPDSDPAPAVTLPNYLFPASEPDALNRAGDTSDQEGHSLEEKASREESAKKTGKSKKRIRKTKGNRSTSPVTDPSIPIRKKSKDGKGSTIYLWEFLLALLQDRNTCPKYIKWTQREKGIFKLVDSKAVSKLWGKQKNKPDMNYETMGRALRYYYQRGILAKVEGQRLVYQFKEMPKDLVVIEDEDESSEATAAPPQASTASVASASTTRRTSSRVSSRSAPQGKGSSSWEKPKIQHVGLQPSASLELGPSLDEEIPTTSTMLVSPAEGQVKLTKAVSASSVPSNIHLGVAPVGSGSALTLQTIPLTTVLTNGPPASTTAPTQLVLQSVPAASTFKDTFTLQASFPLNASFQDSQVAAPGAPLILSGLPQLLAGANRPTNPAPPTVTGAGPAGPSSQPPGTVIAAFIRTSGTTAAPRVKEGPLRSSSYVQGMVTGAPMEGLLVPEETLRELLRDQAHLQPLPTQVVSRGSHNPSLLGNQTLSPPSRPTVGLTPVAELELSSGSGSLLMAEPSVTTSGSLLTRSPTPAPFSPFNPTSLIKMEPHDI
In short: as §1

ETV1 = ETV1 (Homo sapiens, UniProt P50549 1-477)
ETV1, sequence (P50549 whole entry): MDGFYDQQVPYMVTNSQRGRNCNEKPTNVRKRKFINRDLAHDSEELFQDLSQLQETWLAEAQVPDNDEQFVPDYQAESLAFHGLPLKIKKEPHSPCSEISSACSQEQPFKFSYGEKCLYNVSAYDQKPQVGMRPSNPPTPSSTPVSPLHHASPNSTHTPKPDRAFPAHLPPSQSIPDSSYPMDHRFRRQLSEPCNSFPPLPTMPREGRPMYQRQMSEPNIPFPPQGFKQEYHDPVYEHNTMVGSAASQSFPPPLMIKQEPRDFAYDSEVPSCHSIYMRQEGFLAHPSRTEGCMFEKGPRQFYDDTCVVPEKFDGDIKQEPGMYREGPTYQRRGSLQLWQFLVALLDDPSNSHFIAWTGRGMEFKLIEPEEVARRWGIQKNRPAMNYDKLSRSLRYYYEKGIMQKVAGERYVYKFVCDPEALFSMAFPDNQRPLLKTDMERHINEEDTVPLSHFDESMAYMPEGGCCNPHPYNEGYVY
In short: as §1

ERF = molecular target: T8, ERF (Homo sapiens, UniProt P50548 1-548)
T8 sequence: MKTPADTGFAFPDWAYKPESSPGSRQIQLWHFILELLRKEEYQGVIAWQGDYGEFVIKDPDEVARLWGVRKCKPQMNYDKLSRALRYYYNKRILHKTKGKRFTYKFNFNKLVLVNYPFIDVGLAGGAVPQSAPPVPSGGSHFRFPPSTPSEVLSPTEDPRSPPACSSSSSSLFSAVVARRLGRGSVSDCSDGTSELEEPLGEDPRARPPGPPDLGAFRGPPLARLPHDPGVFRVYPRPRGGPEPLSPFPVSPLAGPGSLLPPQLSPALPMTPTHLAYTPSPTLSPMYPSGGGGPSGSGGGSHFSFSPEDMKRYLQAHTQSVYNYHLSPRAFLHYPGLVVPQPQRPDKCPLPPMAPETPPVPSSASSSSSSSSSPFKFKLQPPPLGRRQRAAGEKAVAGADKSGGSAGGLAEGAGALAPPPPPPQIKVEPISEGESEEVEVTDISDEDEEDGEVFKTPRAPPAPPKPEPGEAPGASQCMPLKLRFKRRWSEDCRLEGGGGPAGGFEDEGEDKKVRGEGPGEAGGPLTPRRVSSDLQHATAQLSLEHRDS
In short: as §1

ETV3L = molecular target: T9, ETV3L (Homo sapiens, UniProt Q6ZN32 1-361)
T9 sequence: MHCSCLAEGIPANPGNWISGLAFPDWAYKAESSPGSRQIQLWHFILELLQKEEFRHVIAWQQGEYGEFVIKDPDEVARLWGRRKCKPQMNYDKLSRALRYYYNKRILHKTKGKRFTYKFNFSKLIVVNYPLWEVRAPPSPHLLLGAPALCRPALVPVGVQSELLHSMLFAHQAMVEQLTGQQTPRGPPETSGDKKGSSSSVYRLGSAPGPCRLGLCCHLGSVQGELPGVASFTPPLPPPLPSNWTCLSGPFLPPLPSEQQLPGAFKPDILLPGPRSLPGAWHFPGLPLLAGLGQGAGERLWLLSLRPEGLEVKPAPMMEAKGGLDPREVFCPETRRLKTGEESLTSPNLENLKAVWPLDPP
In short: as §1

ETS2 = molecular target: T10, ETS2 (Homo sapiens, UniProt P15036 1-469)
T10 sequence: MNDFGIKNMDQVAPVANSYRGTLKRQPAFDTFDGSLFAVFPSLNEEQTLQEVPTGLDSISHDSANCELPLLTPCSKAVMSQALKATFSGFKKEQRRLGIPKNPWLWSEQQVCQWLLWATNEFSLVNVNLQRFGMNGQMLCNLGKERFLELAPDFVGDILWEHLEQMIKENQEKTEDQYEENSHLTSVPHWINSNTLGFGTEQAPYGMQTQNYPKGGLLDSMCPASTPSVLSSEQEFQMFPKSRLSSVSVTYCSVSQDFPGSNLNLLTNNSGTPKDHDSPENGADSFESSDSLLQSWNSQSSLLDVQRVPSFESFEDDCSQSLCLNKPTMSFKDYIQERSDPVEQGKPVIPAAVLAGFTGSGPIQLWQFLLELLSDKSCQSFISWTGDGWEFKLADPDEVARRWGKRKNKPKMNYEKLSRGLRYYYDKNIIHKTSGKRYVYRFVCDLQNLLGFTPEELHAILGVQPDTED
In short: as §1

SPDEF = molecular target: T11, SPDEF (Homo sapiens, UniProt O95238 1-335)
T11 sequence: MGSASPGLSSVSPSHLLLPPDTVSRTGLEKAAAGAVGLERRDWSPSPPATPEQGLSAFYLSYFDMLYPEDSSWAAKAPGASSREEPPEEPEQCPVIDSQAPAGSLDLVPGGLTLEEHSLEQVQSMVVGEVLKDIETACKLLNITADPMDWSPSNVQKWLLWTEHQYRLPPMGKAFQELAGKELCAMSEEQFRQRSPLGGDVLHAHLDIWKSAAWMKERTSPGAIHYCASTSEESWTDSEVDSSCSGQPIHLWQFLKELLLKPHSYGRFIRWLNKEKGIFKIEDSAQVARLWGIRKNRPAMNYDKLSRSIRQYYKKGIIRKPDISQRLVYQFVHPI
In short: as §1

ETV3 = molecular target: T12, ETV3 (Homo sapiens, UniProt P41162-2 1-143)
T12 sequence: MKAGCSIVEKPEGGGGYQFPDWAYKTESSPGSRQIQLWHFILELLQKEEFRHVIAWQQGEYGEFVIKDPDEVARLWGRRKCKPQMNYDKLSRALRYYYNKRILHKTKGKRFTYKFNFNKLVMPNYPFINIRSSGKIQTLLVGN
In short: as §1

ETV6 = ETV6 (Homo sapiens, UniProt P41212 1-452)
ETV6, sequence (P41212 whole entry): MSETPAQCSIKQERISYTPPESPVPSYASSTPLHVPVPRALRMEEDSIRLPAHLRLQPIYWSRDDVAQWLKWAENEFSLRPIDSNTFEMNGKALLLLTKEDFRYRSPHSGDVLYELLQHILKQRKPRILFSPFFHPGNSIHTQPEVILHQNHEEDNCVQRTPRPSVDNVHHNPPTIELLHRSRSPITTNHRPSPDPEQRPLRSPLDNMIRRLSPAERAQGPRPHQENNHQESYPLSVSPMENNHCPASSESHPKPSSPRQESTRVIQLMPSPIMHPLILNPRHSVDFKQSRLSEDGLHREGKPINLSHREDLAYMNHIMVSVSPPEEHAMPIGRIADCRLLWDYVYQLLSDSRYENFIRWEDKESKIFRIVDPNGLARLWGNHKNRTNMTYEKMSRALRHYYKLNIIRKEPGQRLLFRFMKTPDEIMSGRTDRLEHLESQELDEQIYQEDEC
In short: as §1

In the case of TGCTGC, the binding signal (FLI1) is reported as 1.15 fold enrichment (6-mer frequency, TF over GST control), the binding signal (ELK1) is reported as 1.15 fold enrichment (6-mer frequency, TF over GST control) and the binding signal (GABPA) is reported as 1.16 fold enrichment (6-mer frequency, TF over GST control). The binding signal (ELF1) was 1.21 fold enrichment (6-mer frequency, TF over GST control), the binding signal (EHF) was 1.3 fold enrichment (6-mer frequency, TF over GST control) and the binding signal (SPI1) was 1.11 fold enrichment (6-mer frequency, TF over GST control). For the same sequence, the binding signal (SPIB) was 1.07 fold enrichment (6-mer frequency, TF over GST control), the binding signal (ELK3) was 1.08 fold enrichment (6-mer frequency, TF over GST control) and the binding signal (FEV) was 1.15 fold enrichment (6-mer frequency, TF over GST control). The binding signal (ETV5) was 1.17 fold enrichment (6-mer frequency, TF over GST control), the binding signal (SPIC) was 1.3 fold enrichment (6-mer frequency, TF over GST control) and the binding signal (ELF4) was 1.16 fold enrichment (6-mer frequency, TF over GST control). For the same sequence, the binding signal (ETV1) was 1.13 fold enrichment (6-mer frequency, TF over GST control), the binding signal (ERF) was 1.07 fold enrichment (6-mer frequency, TF over GST control) and the binding signal (ETV3L) was 1.34 fold enrichment (6-mer frequency, TF over GST control). The binding signal (ETS2) was 1.15 fold enrichment (6-mer frequency, TF over GST control), the binding signal (SPDEF) was 1.05 fold enrichment (6-mer frequency, TF over GST control) and the binding signal (ETV3) was 1.23 fold enrichment (6-mer frequency, TF over GST control). The binding signal (ETV6) was 1.1 fold enrichment (6-mer frequency, TF over GST control).
